Laboratory results reported in PubChem BioAssay (Tox21).
Records with an inconclusive call do not appear. Calls of active or inactive are those of the source. Unless noted, calls come from the whole dose curve; as a rule, active = well fitted curve in the direction sought with a large enough effect in the repeat runs; inconclusive = weak or mixed curves; inactive = no such curve, though single readings can be large; an effect the other way counts as inactive or inconclusive.

Legend:
[1] = qHTS assay to identify small molecule antagonists of the peroxisome proliferator-activated receptor gamma (PPARg) signaling pathway - cell viability counter screen (AID 743194); note: nearly all actives have a fitted effect of over 55% in size
In short: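 Cytotoxicity counter screen in PPARg-bla HEK293H cells, same wells as reporter assay. Compounds plus 50 nM rosiglitazone (final) for 17 h at 37 C, then viability read by CellTiter-Glo luminescence.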

[2] = qHTS assay for small molecule agonists of the antioxidant response element (ARE) signaling pathway (AID 743202; active = well fitted activation curve with a large enough effect in the signal ratio in the repeat runs, not every such curve was filed as active; the % refers to the signal ratio; note: potency is the fitted concentration of half-maximal effect)
In short: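 Agonist mode reporter screen: HepG2 cells with ARE-controlled beta-lactamase are incubated with test compounds for 16 h at 37 C, and beta-lactamase activity is measured as fluorescence of cleaved B/G FRET substrate.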

[3] = qHTS assay for small molecule agonists of the antioxidant response element (ARE) signaling pathway - cell viability counter screen (AID 743203; calls by dose curve; note: nearly all actives have a fitted effect of over 55% in size)
In short: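 Seeded at 2,000 cells/well, ARE-bla HepG2 cells were incubated 5 hrs before compound addition. After 16 hrs of treatment at 37C with 5% CO2, CellTiter-Glo reagent was added and luminescence read 30 min later.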

[4] = qHTS assay for small molecule activators of the heat shock response signaling pathway (AID 743210; active = well fitted activation curve with a large enough effect in the signal ratio in the repeat runs, with a control signal flat, not every such curve was filed as active; the % refers to the signal ratio;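 note: HeLa cells with beta-lactamase reporter driven by heat shock elements; series mostly up to about 63 µM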)
In short: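 Quantitative high-throughput format using an engineered HeLa line in which heat shock response elements drive beta-lactamase; after 5 h with compound, cells received a B/G FRET substrate and fluorescence was read.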

[5] = qHTS assay to identify small molecule agonists of the peroxisome proliferator-activated receptor delta (PPARd) signaling pathway - cell viability counter screen (AID 743211); note: nearly all actives have a fitted effect of over 55% in size
In short: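 In the same wells used for beta-lactamase reporter measurement, cytotoxicity is scored by CellTiter-Glo. HEK293H PPARd-bla cells receive compound for 17 h at 37C following a 5 h settling period.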

[6] = qHTS assay to identify small molecule antagonists of the peroxisome proliferator-activated receptor delta (PPARd) signaling pathway - cell viability counter screen (AID 743213); note: nearly all actives have a fitted effect of over 50% in size
In short: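 Agonist-stimulated (L165041, 300 nM final) HEK293H PPARd UAS-bla cells are exposed to compounds for 17 h at 37 C, and ATP-based luminescence (CellTiter-Glo) from the same wells reports cytotoxicity.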

[7] = target: Bile acid receptor (Homo sapiens) (UniProt Q96RI1); assay: qHTS assay to identify small molecule antagonists of the farnesoid-X-receptor (FXR) signaling pathway (AID 743217; active = well fitted inhibition curve with a large enough effect in the signal ratio in the repeat runs, not every such curve was filed as active; the % refers to the signal ratio)
Chain of Bile acid receptor (Homo sapiens) (Q96RI1 whole entry, looked up): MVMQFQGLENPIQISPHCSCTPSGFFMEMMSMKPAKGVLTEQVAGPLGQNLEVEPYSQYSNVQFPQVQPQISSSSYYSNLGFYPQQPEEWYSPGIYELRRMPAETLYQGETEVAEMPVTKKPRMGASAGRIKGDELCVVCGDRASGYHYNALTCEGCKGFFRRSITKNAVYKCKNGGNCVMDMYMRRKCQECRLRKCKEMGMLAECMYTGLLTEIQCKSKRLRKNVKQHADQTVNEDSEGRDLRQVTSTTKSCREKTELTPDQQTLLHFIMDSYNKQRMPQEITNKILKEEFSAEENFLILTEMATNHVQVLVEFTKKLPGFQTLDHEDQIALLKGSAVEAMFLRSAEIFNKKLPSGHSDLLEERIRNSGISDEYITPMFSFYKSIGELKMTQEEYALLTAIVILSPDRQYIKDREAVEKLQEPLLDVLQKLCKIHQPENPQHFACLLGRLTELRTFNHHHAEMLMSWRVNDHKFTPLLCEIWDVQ
In short: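 Antagonist mode against 50 uM (final) chenodeoxycholic acid stimulation in FXR-bla HEK 293T cells, 16 h at 37 °C. Inhibition detected as reduced beta-lactamase activity via LiveBLAzer B/G FRET fluorescence after 2 h at room temperature.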

[8] = qHTS assay to identify small molecule agonists of the farnesoid-X-receptor (FXR) signaling pathway - cell viability counter screen (AID 743218); note: nearly all actives have a fitted effect of over 45% in size
In short: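 Cytotoxicity counter-screen run in parallel, same wells: FXR-UAS-bla HEK 293T cells dosed 16 h at 37 C, viability read by CellTiter-Glo luminescence after 30 min at room temperature.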

[9] = target: Bile acid receptor (Homo sapiens) (UniProt Q96RI1); assay: qHTS assay to identify small molecule agonists of the farnesoid-X-receptor (FXR) signaling pathway (AID 743220; active = well fitted activation curve with a large enough effect in the signal ratio in the repeat runs, not every such curve was filed as active; the % refers to the signal ratio)
In short: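 Beta-lactamase reporter under UAS control in GeneBLAzer FXR HEK 293T cells (5000/well) measured with LiveBLAzer FRET substrate after 2 h at room temperature. Compound exposure lasted 16 h at 37C.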

[10] = qHTS assay to identify small molecule antagonists of the farnesoid-X-receptor (FXR) signaling pathway - cell viability counter screen (AID 743221; active = well fitted cell-killing curve with a large enough effect in the repeat runs, not every such curve was filed as active; note: nearly all actives have a fitted effect of over 50% in size)
In short: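 Here viability was scored by luminescence after CellTiter-Glo addition to wells already read for beta-lactamase. Prior treatment: compound plus CDCA (50 uM final), 16 h, 37 C, HEK 293T FXR-bla cells.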

[11] = target: Vitamin D3 receptor (Homo sapiens) (UniProt P11473); assay: qHTS assay to identify small molecule antagonists of the vitamin D receptor (VDR) signaling pathway (AID 743223; active = well fitted inhibition curve with a large enough effect in the signal ratio in the repeat runs, not every such curve was filed as active; the % refers to the signal ratio)
Chain of Vitamin D3 receptor (Homo sapiens) (P11473 whole entry, looked up): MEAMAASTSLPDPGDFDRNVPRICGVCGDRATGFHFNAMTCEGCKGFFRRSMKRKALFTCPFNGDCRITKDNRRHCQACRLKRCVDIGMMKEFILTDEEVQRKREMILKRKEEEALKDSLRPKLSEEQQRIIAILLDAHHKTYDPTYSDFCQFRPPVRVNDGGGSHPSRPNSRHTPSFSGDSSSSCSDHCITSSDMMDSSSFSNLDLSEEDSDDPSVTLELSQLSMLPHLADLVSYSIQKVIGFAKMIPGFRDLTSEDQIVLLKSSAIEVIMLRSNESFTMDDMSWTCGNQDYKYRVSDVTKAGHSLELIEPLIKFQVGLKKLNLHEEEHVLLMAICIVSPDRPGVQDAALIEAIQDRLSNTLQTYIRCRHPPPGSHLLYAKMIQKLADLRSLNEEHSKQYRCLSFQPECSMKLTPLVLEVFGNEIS
In short: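 Inhibition of agonist-driven VDR signalling is scored in VDR-bla cells: 3 nM final 1alpha,25-dihydroxyvitamin D3 plus compound, 16 h at 37C, then beta-lactamase detection by FRET substrate fluorescence after 2 h.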

[12] = qHTS assay for small molecule activators of the heat shock response signaling pathway - cell viability counter screen (AID 743209); note: nearly all actives have a fitted effect of over 50% in size
In short: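 First, HSE-bla HeLa cells were seeded at 1500 cells/well and kept overnight at 37 C. Next, compounds were pinned in and incubated 5 h. After the FRET substrate step, CellTiter-Glo was added and luminescence read 30 min later.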

[13] = target: Peroxisome proliferator-activated receptor delta (Homo sapiens) (UniProt Q03181); assay: qHTS assay to identify small molecule antagonists of the peroxisome proliferator-activated receptor delta (PPARd) signaling pathway (AID 743215; active = well fitted inhibition curve with a large enough effect in the signal ratio in the repeat runs, not every such curve was filed as active; the % refers to the signal ratio; note: series mostly up to about 62 µM)
Chain of Peroxisome proliferator-activated receptor delta (Homo sapiens) (Q03181 whole entry, looked up): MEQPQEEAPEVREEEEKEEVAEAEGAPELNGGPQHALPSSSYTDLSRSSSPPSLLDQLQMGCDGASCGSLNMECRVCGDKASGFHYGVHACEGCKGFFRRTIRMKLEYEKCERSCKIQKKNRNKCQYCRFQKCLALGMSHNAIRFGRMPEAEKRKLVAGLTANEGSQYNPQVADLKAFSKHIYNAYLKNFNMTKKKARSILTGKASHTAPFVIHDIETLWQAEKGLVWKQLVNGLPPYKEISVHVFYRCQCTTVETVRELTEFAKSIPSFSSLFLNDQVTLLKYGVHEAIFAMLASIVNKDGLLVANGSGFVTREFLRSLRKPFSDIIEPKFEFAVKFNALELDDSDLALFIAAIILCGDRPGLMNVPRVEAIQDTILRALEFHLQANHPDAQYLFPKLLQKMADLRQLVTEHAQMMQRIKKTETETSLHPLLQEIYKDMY
In short: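 Inhibition of L165041-driven (300 nM final) PPARd signaling is scored in HEK293H UAS-bla cells. Exposure lasts 17 h at 37 C; beta-lactamase activity is then read by FRET substrate fluorescence after 2 h at room temperature.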

[14] = target: Vitamin D3 receptor (Homo sapiens) (UniProt P11473); assay: qHTS assay to identify small molecule agonists of the vitamin D receptor (VDR) signaling pathway (AID 743222; calls by dose curve)
In short: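 Quantitative HTS agonist-mode screen: compounds in DMSO were pin-transferred onto VDR-bla cells and incubated 16 h at 37C, 5% CO2. Reporter activity was detected with LiveBLAzer B/G FRET substrate after 2 h at room temperature.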

[15] = target: Peroxisome proliferator-activated receptor gamma (Homo sapiens) (UniProt P37231); assay: qHTS assay to identify small molecule antagonists of the peroxisome proliferator-activated receptor gamma (PPARg) signaling pathway (AID 743191; calls by dose curve; note: nearly all actives have a fitted effect of over 30% in size; note: potency is the fitted concentration of half-maximal effect)
Chain of Peroxisome proliferator-activated receptor gamma (Homo sapiens) (P37231 whole entry, looked up): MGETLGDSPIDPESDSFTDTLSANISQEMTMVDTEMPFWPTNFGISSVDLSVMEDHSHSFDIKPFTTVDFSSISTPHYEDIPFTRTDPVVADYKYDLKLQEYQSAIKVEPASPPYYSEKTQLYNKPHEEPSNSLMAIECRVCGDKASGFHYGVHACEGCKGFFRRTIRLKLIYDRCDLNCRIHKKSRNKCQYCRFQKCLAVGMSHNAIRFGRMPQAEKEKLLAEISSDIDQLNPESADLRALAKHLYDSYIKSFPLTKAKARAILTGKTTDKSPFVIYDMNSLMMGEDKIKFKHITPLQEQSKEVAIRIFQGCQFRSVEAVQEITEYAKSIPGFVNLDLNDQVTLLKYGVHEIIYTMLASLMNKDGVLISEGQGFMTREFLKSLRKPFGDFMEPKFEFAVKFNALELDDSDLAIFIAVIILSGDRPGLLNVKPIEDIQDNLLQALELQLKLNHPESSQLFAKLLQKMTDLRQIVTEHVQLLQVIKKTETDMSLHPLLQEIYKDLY
In short: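 GeneBLAzer PPARg UAS-bla HEK293H cells, 5 h post-plating, exposed to compounds 17 h at 37C. LiveBLAzer B/G FRET substrate added for 1 h at room temperature; beta-lactamase reporter read by fluorescence intensity.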

[16] = qHTS assay to identify aromatase inhibitors - cell viability counter screen (AID 743084);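 note: cells stimulated with testosterone during compound exposure; nearly all actives have a fitted effect of over 55% in size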; note: potency is the fitted concentration of half-maximal effect
[17] = qHTS assay to identify small molecule that activate the aryl hydrocarbon receptor (AhR) signaling pathway - cell viability counter screen (AID 743086);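 note: HepG2 liver cells carrying the AhR DRE luciferase reporter; series mostly up to about 70 µM; nearly all actives have a fitted effect of over 45% in size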
In short: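 HepG2-AhR-luc (HG2L7.5c1) cells, 4000/well, treated 24 h at 37 C with compound; viability measured as CellTiter-Fluor fluorescence after 30 min in the same wells as the luciferase read.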

[18] = target: Peroxisome proliferator-activated receptor gamma (Homo sapiens) (UniProt P37231); assay: qHTS assay to identify small molecule agonists of the peroxisome proliferator-activated receptor gamma (PPARg) signaling pathway (AID 743094; active = well fitted activation curve with a large enough effect in the signal ratio in the repeat runs, not every such curve was filed as active; the % refers to the signal ratio)
In short: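 Quantitative HTS agonist mode: stable HEK293H line with UAS-beta-lactamase reporter under PPARg control, 17 h compound exposure at 37C, fluorescence after 1 h FRET substrate loading at room temperature.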

[19] = target: Peroxisome proliferator-activated receptor delta (Homo sapiens) (UniProt Q03181); assay: qHTS assay to identify small molecule agonists of the peroxisome proliferator-activated receptor delta (PPARd) signaling pathway (AID 743212; calls by dose curve)
In short: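 Quantitative high-throughput agonist screen in a HEK293H beta-lactamase reporter line under UAS control. Compounds in DMSO, at 37 C. Fluorescence read after 2 h with FRET substrate at room temperature.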

[20] = target: Aryl hydrocarbon receptor (Homo sapiens) (UniProt P35869); assay: qHTS assay to identify small molecule that activate the aryl hydrocarbon receptor (AhR) signaling pathway (AID 743085);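 note: HG2L7.5c1 human HepG2 liver cells with stably integrated DRE-driven firefly reporter; series mostly up to about 70 µM; nearly all actives have a fitted effect of over 15% in size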
Chain of Aryl hydrocarbon receptor (Homo sapiens) (P35869 whole entry, looked up): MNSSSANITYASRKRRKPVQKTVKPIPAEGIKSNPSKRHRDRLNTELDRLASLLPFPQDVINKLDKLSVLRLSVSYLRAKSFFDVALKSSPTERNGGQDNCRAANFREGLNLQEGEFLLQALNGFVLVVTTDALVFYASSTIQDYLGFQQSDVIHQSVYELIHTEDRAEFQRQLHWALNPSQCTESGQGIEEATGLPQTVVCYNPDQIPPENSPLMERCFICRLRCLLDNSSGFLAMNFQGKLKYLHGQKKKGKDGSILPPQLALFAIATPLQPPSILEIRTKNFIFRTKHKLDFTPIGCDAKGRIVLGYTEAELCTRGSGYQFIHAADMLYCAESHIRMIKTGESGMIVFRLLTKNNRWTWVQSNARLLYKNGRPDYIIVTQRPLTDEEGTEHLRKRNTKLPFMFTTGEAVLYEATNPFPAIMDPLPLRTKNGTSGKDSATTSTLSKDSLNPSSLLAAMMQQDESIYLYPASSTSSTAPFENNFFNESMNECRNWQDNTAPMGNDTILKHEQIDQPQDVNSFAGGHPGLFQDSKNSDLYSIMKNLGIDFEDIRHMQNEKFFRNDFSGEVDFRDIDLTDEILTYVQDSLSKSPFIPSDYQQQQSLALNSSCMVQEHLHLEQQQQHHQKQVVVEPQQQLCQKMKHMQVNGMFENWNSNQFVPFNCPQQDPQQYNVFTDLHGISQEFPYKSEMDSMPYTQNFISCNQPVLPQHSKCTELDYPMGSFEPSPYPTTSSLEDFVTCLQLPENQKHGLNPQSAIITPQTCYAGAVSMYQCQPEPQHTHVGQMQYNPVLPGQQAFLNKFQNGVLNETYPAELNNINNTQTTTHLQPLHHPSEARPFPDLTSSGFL
In short: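 Stably transfected human liver carcinoma cells (HG2L7.5c1; 20 DRE-firefly luciferase) were incubated 5 h, dosed, and kept 24 h at 37C. Agonism was scored from increased luciferase luminescence.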

Measured: Potency

CCCC(CCC)(C(=O)OCC)C(=O)OCC
inactive: [1] | [2] | [3] | [4] | [5] | [6] | [7] | [8] | [9] | [10] | [11]

CCCOc1ccc2c(c1)CC[C@@H]1[C@@H]2CC[C@]2(C)C(OC)CC[C@@H]12 (stereo not given in full)
inactive: [1] | [3] | [12] | [4] | [6] | [13] | [8] | [10] | [14]

COC(=O)/C=C(/C)N
not listed: [5] | [8] | [16] | [17] | [18] | [19] | [20]
inactive: all other assays above

Cc1onc(-c2ccccc2)c1C(=O)Cl
not listed: [11] | [13] | [16] | [17] | [18] | [19] | [20]
inactive: all other assays above

CC(C)NC[C@@H](O)COc1cccc2ccccc12
inactive: [16] | [17] | [1] | [12] | [4] | [7] | [8] | [9] | [10] | [14] | [11]

O=C1Nc2ccc([N+](=O)[O-])cc2C1=O
inactive: [3] | [12] | [4] | [5] | [6] | [13] | [8] | [10]

c1ccc(CN(CC2=NCCN2)c2ccccc2)cc1
inactive: [16] | [18] | [1] | [3] | [12] | [4] | [6] | [8] | [10] | [14]

CCOc1ccc(NS(=O)(=O)c2ccc(N)cc2)nn1
inactive: [17] | [1] | [2] | [4] | [5] | [19] | [6] | [13] | [8] | [10]

O=Cc1ccc(O)c(O)c1O
inactive: [15] | [1] | [3] | [7] | [8] | [9] | [10]
active: [2] 23.7 µM

CC1=NN(c2cc(Cl)c(S(=O)(=O)O)cc2Cl)C(=O)C1N=Nc1ccc(S(=O)(=O)O)cc1 (stereo not given)
not listed: [7] | [9] | [13] | [16] | [17] | [19]
inactive: all other assays above

CCOC(=O)c1cc(=O)c2c(OCC(COc3cccc4oc(C(=O)OCC)cc(=O)c34)OC(=O)[C@@H](N)CCCCN)cccc2o1
not listed: [13] | [16] | [17] | [18] | [19] | [20]
inactive: all other assays above

N#CSCC(=O)O
not listed: [4] | [11] | [14] | [15] | [16] | [17] | [18] | [20]
inactive: all other assays above

CN1CCN(N)CC1
not listed: [11] | [14] | [16] | [17] | [18] | [20]
inactive: all other assays above

CC(=O)O[C@H]1CC[C@@]2(C)C(=CC[C@@H]3[C@@H]2CC[C@]2(C)C(C(C)=O)=CC[C@@H]32)C1
active: [2] 23.7 µM
inactive: [15] | [1] | [12] | [4] | [5] | [6] | [8] | [10] | [14] | [11]

Cc1nc(N)nc(N)c1-c1ccc(Cl)c(Cl)c1
active: [15] 1.88 µM
inactive: [12] | [4] | [5] | [19] | [13] | [9]

CCCC1CCC(=O)O1 (stereo not given)
not listed: [5] | [7] | [9] | [16]
inactive: all other assays above

Cc1cc2c(s1)Nc1ccccc1N=C2N1CCN(C)CC1
active: [16] 23.7 µM
not listed: [2] | [4] | [7] | [9] | [17] | [19] | [20]
inactive: all other assays above

Nc1ccc2ccccc2c1S(=O)(=O)O
inactive: [1] | [12] | [4] | [5] | [6] | [13] | [8] | [10] | [14] | [11]
active: [2] 12.4 µM
